From PubChem BioAssay (NCATS) come the findings set out here.

Results filed as inconclusive are left out. A number with no mark means an inactive call. Active and inactive are the calls of the source. The call rests on the fitted dose curve; in most records, active means well fitted curve in the direction sought with a large enough effect; inconclusive means small, poorly fitted or top-dose-only effect, or another doubt; inactive means no such curve, though single readings can be large; an effect the other way counts as inactive or inconclusive.
Potency means the concentration at half of the fitted maximal effect.

The first assay in a line: qHTS of pediatric cancer cell lines to identify multiple opportunities for drug repurposing: Primary screen for SK-N-MC cells (AID 1347093).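 On activity change, negative = cytotoxic: plate controls were DMSO neutral control for no effect and bortezomib for full effect.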 As to conditions: SK-N-MC viability, CellTiter-Glo luminescence, 48 h; series mostly up to 46 µM; activity change, negative = cytotoxic: at the top concentration. Summed up:
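Metabolically active cells were quantified by ATP-dependent luminescence (CellTiter-Glo, 15 min at room temperature) following 48 h treatment. Cells had been plated at 500-1,000 per well and settled for 5 h beforehand.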
On the technique in general: Quantitative high-throughput screening tests each substance at several concentrations.
On to `CCCOC(=O)c1ccc(O)cc1`, for which the “activity change, negative = cytotoxic” value was 21.8% [at 92.7 µM]. Still for that read-out and setting: with `O=C(O)Cc1cccc(-c2cc(CCCCCCc3ccc(O[C@H]4O[C@H](CO)[C@@H](O)[C@H](O)[C@@H]4O)c(-c4cccc(CC(=O)O)c4)c3)ccc2O[C@H]2O[C@H](CO)[C@@H](O)[C@H](O)[C@@H]2O)c1` the figure was -8.23% [at 0.597 µM]. Take `O=C(O)/C=C\C(=O)O`: the “activity change, negative = cytotoxic” value was 3.81%.

Take `COc1ccc(-c2cc(=S)ss2)cc1`: the “activity change, negative = cytotoxic” value is 30.4%. Still for that read-out and setting: with `O=C(CCN1CCN(CCO)CC1)N1c2ccccc2Sc2ccc(C(F)(F)F)cc21` the figure was -3.98%; with `c1ccc2sc(SN3CCOCC3)nc2c1`, 48.8%. Same read-out and setting: with `O=C(OCc1ccccc1)c1ccccc1` the figure was -1.06%; with `Nc1c(CC(=O)O)cccc1C(=O)c1ccc(Br)cc1`, -0.419%; with `CC(=O)c1ccc(OCC(=O)N2CCCCC2)cc1`, -6.54%.

In the case of `CNC(=O)c1c(I)c(NC(=O)CCCCC(=O)Nc2c(I)c(C(=O)O)c(I)c(C(=O)NC)c2I)c(I)c(C(=O)O)c1I`, the “activity change, negative = cytotoxic” value is -27.7%. For the compound `O=C(O)c1cc(O)c(O)c(O)c1`, the “activity change, negative = cytotoxic” value was -3.47%. For `C=CCCCCCCCCC(=O)O`, the “activity change, negative = cytotoxic” value was -29.6%. The same measure, in the same setting: then `Cc1ccc(C(=O)c2ccc(CC(=O)O)n2C)cc1`, with 16.2%. `Nc1cc(-c2ccncc2)c[nH]c1=O`: the “activity change, negative = cytotoxic” value is -7.29%. On to `COc1ccnc2c1CCCCC2S(=O)c1nc2ccccc2[nH]1` (stereo not drawn), for which the “activity change, negative = cytotoxic” value is 32.5%.

For the compound `N=C(N)N`, the “activity change, negative = cytotoxic” value was 2.2%. For the compound `CCCCCCCC/C=C/C(=O)O`, the Potency was 42.2 µM (active).

On to `Nc1ccc(C(=O)O)c(O)c1`, for which the “activity change, negative = cytotoxic” value was -5.74%. Still for that read-out and setting: with `CC1(C)S[C@@H]2[C@H](NC(=O)[C@H](N)c3ccccc3)C(=O)N2[C@H]1C(=O)O` the figure was -4.03%; with `CN(C)[C@@H]1C(=O)C(C(=O)NCN2CCCC2)=C(O)[C@@]2(O)C(=O)C3=C(O)c4c(O)cccc4[C@@](C)(O)C3C[C@@H]12` (stereo partly drawn), -22.9%; with `CCCCCCCCCCCCOCCO`, 8.11%.

Consider `CC(=O)SCC(CC(=O)c1ccc(C)cc1)C(=O)O` (stereo not drawn), for which the “activity change, negative = cytotoxic” value was -25.2%. For the compound `CCCSc1ccc2nc(NC(=O)OC)[nH]c2c1`, the Potency was 0.841 µM (active). Take `Cc1c(Nc2ncccc2C(=O)O)cccc1C(F)(F)F`: the Potency was 21.1 µM (active). As to `O=C(/C=C/c1ccccc1)NCCO`, the “activity change, negative = cytotoxic” value is -21.3%. Still for that read-out and setting: then `CCOC(=O)c1ccccc1O`, with -13.5%. Regarding `O=C(O)Cc1ccc2c(c1)C(=O)c1ccccc1CO2`, the “activity change, negative = cytotoxic” value is 0.776%. On to `Cc1c(N)c(=O)n(-c2ccccc2)n1C`, for which the “activity change, negative = cytotoxic” value was 0.0089%. Regarding `Clc1ccccc1-c1nc(-c2ccncc2)no1`, the “activity change, negative = cytotoxic” value is -4.4%. Consider `CC(C)(C)c1nnc(NS(=O)(=O)c2ccc(N)cc2)s1`, for which the “activity change, negative = cytotoxic” value is -20.5%. Same read-out and setting: then `CN1CCN(c2cc3c(nn2)Oc2ccccc2N3C)CC1`, with -14.4% [at 16.1 µM].

The nature of a further assay: qHTS of pediatric cancer cell lines to identify multiple opportunities for drug repurposing: Primary screen for BT-37 cells (AID 1347094).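 On activity change, negative = cytotoxic: plate controls were DMSO for no effect and bortezomib for full effect.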 As to conditions: BT-37 viability, CellTiter-Glo luminescence, 48 h; series mostly up to 57.3 µM; activity change, negative = cytotoxic: at the top concentration. Summed up: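 Readout: CellTiter-Glo luminescence, 48 h treatment. Controls DMSO (neutral) and bortezomib 2.3 µM final (positive). Potency and efficacy taken from primary-screen concentration-response curves.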
With `CCCOC(=O)c1ccc(O)cc1`, the “activity change, negative = cytotoxic” value is -9.49% [at 116 µM]. On the same count and under the same terms, then `O=C(O)Cc1cccc(-c2cc(CCCCCCc3ccc(O[C@H]4O[C@H](CO)[C@@H](O)[C@H](O)[C@@H]4O)c(-c4cccc(CC(=O)O)c4)c3)ccc2O[C@H]2O[C@H](CO)[C@@H](O)[C@H](O)[C@@H]2O)c1`, with 12.8% [at 0.745 µM]; and `O=C(O)/C=C\C(=O)O`, with 2.37%. `CC(C(=O)O)c1ccc2c(c1)[nH]c1ccc(Cl)cc12` (stereo not drawn): the “activity change, negative = cytotoxic” value was -2.08%.

Turning to `COc1ccc(-c2cc(=S)ss2)cc1`, the “activity change, negative = cytotoxic” value is 14%. The same measure, in the same setting: with `O=C(CCN1CCN(CCO)CC1)N1c2ccccc2Sc2ccc(C(F)(F)F)cc21` the figure was -0.313%; with `c1ccc2sc(SN3CCOCC3)nc2c1`, 3.02%; with `O=C(OCc1ccccc1)c1ccccc1`, 0.418%. Still for that read-out and setting: then `Nc1c(CC(=O)O)cccc1C(=O)c1ccc(Br)cc1`, with 7.2%; and `CC(=O)c1ccc(OCC(=O)N2CCCCC2)cc1`, with 29.4%. Same read-out and setting: with `CNC(=O)c1c(I)c(NC(=O)CCCCC(=O)Nc2c(I)c(C(=O)O)c(I)c(C(=O)NC)c2I)c(I)c(C(=O)O)c1I` the figure was -7.63%.

For the compound `O=C(O)c1cc(O)c(O)c(O)c1`, the “activity change, negative = cytotoxic” value is -13.7%.

On to `C=CCCCCCCCCC(=O)O`, for which the “activity change, negative = cytotoxic” value was 6.26%.

Turning to `Cc1ccc(C(=O)c2ccc(CC(=O)O)n2C)cc1`, the “activity change, negative = cytotoxic” value was 2.01%. Turning to `Nc1cc(-c2ccncc2)c[nH]c1=O`, the “activity change, negative = cytotoxic” value was 19.7%.

As to `COc1ccnc2c1CCCCC2S(=O)c1nc2ccccc2[nH]1` (stereo not drawn), the “activity change, negative = cytotoxic” value is 1.58%. Still for that read-out and setting: with `N=C(N)N` the figure was 14.7%.

Take `O=Cc1ccc(O)c(O)c1O`: the “activity change, negative = cytotoxic” value is -2.58%. Still for that read-out and setting: with `CCCCCCCC/C=C/C(=O)O` the figure was 0.637%. Same read-out and setting: then `Nc1ccc(C(=O)O)c(O)c1`, with 18.6%; and `CC1(C)S[C@@H]2[C@H](NC(=O)[C@H](N)c3ccccc3)C(=O)N2[C@H]1C(=O)O`, with 5.03%; and `CN(C)[C@@H]1C(=O)C(C(=O)NCN2CCCC2)=C(O)[C@@]2(O)C(=O)C3=C(O)c4c(O)cccc4[C@@](C)(O)C3C[C@@H]12` (stereo partly drawn), with -1.05%. Regarding `CCCCCCCCCCCCOCCO`, the “activity change, negative = cytotoxic” value is 12.7%. In the case of `CC(=O)SCC(CC(=O)c1ccc(C)cc1)C(=O)O` (stereo not drawn), the “activity change, negative = cytotoxic” value is 18%.

Regarding `O=C(O)c1ccccc1Nc1cccc(C(F)(F)F)c1`, the “activity change, negative = cytotoxic” value is 3.03%. Consider `CCCSc1ccc2nc(NC(=O)OC)[nH]c2c1`, for which the Potency is 2.46 µM (active). As to `Cc1c(Nc2ncccc2C(=O)O)cccc1C(F)(F)F`, the “activity change, negative = cytotoxic” value is -4.55%. The same measure, in the same setting: with `O=C(/C=C/c1ccccc1)NCCO` the figure was 8.9%.

Turning to `CCCCCCOc1ccccc1C(N)=O`, the “activity change, negative = cytotoxic” value was -4.76%. Same read-out and setting: then `CCOC(=O)c1ccccc1O`, with -21.6%. The same measure, in the same setting: then `COc1cc2c3cc1Oc1cc(ccc1O)C[C@@H]1c4c(cc(OC)c(O)c4Oc4ccc(cc4)C[C@@H]3N(C)CC2)CC[N+]1(C)C`, with -4.3%; and `O=C(O)Cc1ccc2c(c1)C(=O)c1ccccc1CO2`, with 9.88%. Take `Cc1c(N)c(=O)n(-c2ccccc2)n1C`: the “activity change, negative = cytotoxic” value is -4.05%. `Clc1ccccc1-c1nc(-c2ccncc2)no1`: the “activity change, negative = cytotoxic” value was -7.58%. For `CC(C)(C)c1nnc(NS(=O)(=O)c2ccc(N)cc2)s1`, the “activity change, negative = cytotoxic” value was 1.61%. Still for that read-out and setting: with `CN1CCN(c2cc3c(nn2)Oc2ccccc2N3C)CC1` the figure was 2.65% [at 20.1 µM]. Still for that read-out and setting: with `CC(C)OC(=O)c1cc(C(=O)OC(C)C)cc([N+](=O)[O-])c1` the figure was 10.4% [at 116 µM].
